PubChem BioAssay AID1159580 (chemical genetic matrix, 2015)
The campaign covered roughly 5,500 compounds. About 2,000 (36%) were called active. Roughly 18% stayed inconclusive and do not appear here. Some of the results follow. A number with no mark means an inactive call. Rule as the data show it: active = normalized growth mostly below about 0.91 (no sharp cut-off); inconclusive = no clear call, values can overlap the other calls; inactive = mostly above about 0.92.

Experiment: chemical genetic growth profiling, strain panel (AID 1159580);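 also: tested at 20 µM; growth read once vehicle control cultures reached saturation at 30 °C; 1 = growth at the plate median or of vehicle wells; lower values mean less growth of the strain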
Conditions: S. cerevisiae deletion strains, growth OD

CC(=O)c1cc(CC=C(C)C)c(O)c(CC=C(C)C)c1
normalized growth (locus YAL013W, strain DEP1, hits give low values): 0.924 | normalized growth (locus YAL021C, strain ccr4, hits give low values): 1 | normalized growth (locus YAL026C, strain drs2, hits give low values): 1.01 | normalized growth (locus YAL030W, strain snc1, hits give low values): 1.01 | normalized growth (locus YBL061C, strain skt5, hits give low values): 1 | normalized growth (locus YBR009C, strain hhf1, hits give low values): 1 | normalized growth (locus YBR021W, strain FUR4, hits give low values): 1.42 [resistant] (active) | normalized growth (locus YBR023C, strain chs3, hits give low values): 1 | normalized growth (locus YBR171W, strain sec66, hits give low values): 1.01 | normalized growth (locus YBR229C, strain ROT2, hits give low values): 0.989 | normalized growth (locus YBR231C, strain swc5, hits give low values): 1 | normalized growth (locus YBR279W, strain paf1, hits give low values): 1.02 | normalized growth (locus YCL011C, strain gbp2, hits give low values): 1.01 | normalized growth (locus YCL016C, strain dcc1, hits give low values): 1.01 | normalized growth (locus YCL029C, strain bik1, hits give low values): 0.96 | normalized growth (locus YCL061C, strain MRC1, hits give low values): 1.01 | normalized growth (locus YCL069W, strain vba3, hits give low values): 1 | normalized growth (locus YCR088W, strain abp1, hits give low values): 1 | normalized growth (locus YDL005C, strain med2, hits give low values): 1.02 | normalized growth (locus YDL035C, strain GPR1, hits give low values): 0.947 | normalized growth (locus YDL040C, strain nat1, hits give low values): 1.01 | normalized growth (locus YDL074C, strain BRE1, hits give low values): 0.797 | normalized growth (locus YDL101C, strain DUN1, hits give low values): 0.945 | normalized growth (locus YDL134C, strain PPH21, hits give low values): 0.987 | normalized growth (locus YDL185W, strain tfp1, hits give low values): 0.927 | normalized growth (locus YDL192W, strain arf1, hits give low values): 0.919 | normalized growth (locus YDR001C, strain nth1, hits give low values): 1 | normalized growth (locus YDR069C, strain doa4, hits give low values): 1 | normalized growth (locus YDR101C, strain arx1, hits give low values): 0.969 | normalized growth (locus YDR137W, strain rgp1, hits give low values): 0.939 | normalized growth (locus YDR150W, strain NUM1, hits give low values): 0.969 | normalized growth (locus YDR159W, strain sac3, hits give low values): 1.02 | normalized growth (locus YDR162C, strain NBP2, hits give low values): 0.665 (active) | normalized growth (locus YDR195W, strain ref2): 1.06 | normalized growth (locus YDR297W, strain sur2, hits give low values): 1.01 | normalized growth (locus YDR318W, strain mcm21, hits give low values): 0.971 | normalized growth (locus YDR334W, strain swr1, hits give low values): 1.01 | normalized growth (locus YDR335W, strain msn5, hits give low values): 1.02 | normalized growth (locus YDR388W, hits give low values): 0.977 | normalized growth (locus YDR392W, strain spt3, hits give low values): 0.977 | normalized growth (locus YDR502C, strain sam2, hits give low values): 0.955 | normalized growth (locus YEL003W, strain gim4, hits give low values): 1.01 | normalized growth (locus YEL037C, strain rad23, hits give low values): 1 | normalized growth (locus YEL061C, strain CIN8 (second series), hits give low values): 1.01 | normalized growth (locus YEL061C, strain CIN8, hits give low values): 0.989 | normalized growth (locus YER015W, strain faa2, hits give low values): 1 | normalized growth (locus YER016W, strain bim1, hits give low values): 1.01 | normalized growth (locus YER110C, hits give low values): 0.966 | normalized growth (locus YER111C, strain swi4, hits give low values): 1.02 | normalized growth (locus YER155C, strain BEM2 (second series), hits give low values): 1.03 | normalized growth (locus YER155C, strain BEM2, hits give low values): 1 | normalized growth (locus YER167W, strain BCK2, hits give low values): 0.992 | normalized growth (locus YFR010W, strain ubp6, hits give low values): 1.01 | normalized growth (locus YGL078C, strain dbp3, hits give low values): 0.984 | normalized growth (locus YGL086W, strain mad1, hits give low values): 0.953 | normalized growth (locus YGL167C, strain pmr1, hits give low values): 0.987 | normalized growth (locus YGL173C, strain kem1, hits give low values): 1.01 | normalized growth (locus YGL227W, strain vid30, hits give low values): 1.01 | normalized growth (locus YGL240W, strain doc1, hits give low values): 1.03 | normalized growth (locus YGL248W, strain PDE1, hits give low values): 0.93 | normalized growth (locus YGL253W, strain hxk2, hits give low values): 1.01 | normalized growth (locus YGR078C, strain PAC10, hits give low values): 0.922 | normalized growth (locus YGR135W, strain pre9, hits give low values): 0.978 | normalized growth (locus YGR252W, strain gcn5, hits give low values): 0.921 | normalized growth (locus YHR013C, strain ard1, hits give low values): 1.06 | normalized growth (locus YHR027C, strain rpn1, hits give low values): 1 | normalized growth (locus YHR030C, strain SLT2, hits give low values): 0.878 (active) | normalized growth (locus YHR079C, strain IRE1 (second series), hits give low values): 0.97 | normalized growth (locus YHR094C, strain hxt1, hits give low values): 0.982 | normalized growth (locus YHR129C, strain ARP1, hits give low values): 0.97 | normalized growth (locus YHR142W, strain chs7, hits give low values): 0.995 | normalized growth (locus YHR200W, strain rpn10, hits give low values): 0.963 | normalized growth (locus YIL066C, strain RNR3, hits give low values): 0.965 | normalized growth (locus YIL073C, strain SPO22, hits give low values): 0.846 | normalized growth (locus YIL125W, strain kgd1, hits give low values): 0.984 | normalized growth (locus YIR030C, strain dcg1, hits give low values): 0.98 | normalized growth (locus YJL092W, strain hpr5, hits give low values): 1.01 | normalized growth (locus YJL095W, strain BCK1 (second series), hits give low values): 1.01 | normalized growth (locus YJL095W, strain BCK1, hits give low values): 0.9 | normalized growth (locus YJL115W, strain asf1, hits give low values): 1.02 | normalized growth (locus YJL129C, strain trk1, hits give low values): 0.974 | normalized growth (locus YJL134W, strain LCB3, hits give low values): 0.983 | normalized growth (locus YJL154C, strain vps35, hits give low values): 1.02 | normalized growth (locus YJL164C, strain tpk1, hits give low values): 0.999 | normalized growth (locus YJL166W, strain qcr8, hits give low values): 1.02 | normalized growth (locus YJL168C, strain set2, hits give low values): 0.984
